Screening results as filed in PubChem.
Rows were chosen to be rich in hits. Some 2.8% of all compounds tested hit in one or more screens of this group.
SNCA viab count: reduces viability of HEK-293 SNCA reporter cells | HEK-293-SNCA-luc viability, GF-AFC fluorescence, 24 h | AID 1671193 | hit rate 0.12% among 150,000 | Potency, µM (top dose mostly 57.1 µM), inactives show at the highest dose activity change, negative = cytotoxicity, usual class: cytotoxic;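 note: potency is the fitted concentration of half-maximal effect; 0% = DMSO-treated cells and -100% = medium-only wells without cells; nearly all actives have a fitted effect of over 30% in size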
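Cytotoxicity counterscreen: after 24 h compound treatment of genome-edited SNCA-luciferase HEK-293 cells, live-cell protease substrate GF-AFC read by fluorescence after 30 min; activity scaled between DMSO (0%) and medium-only (-100%), curves Hill-fitted.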
IP6K1 inh: blocks human inositol hexakisphosphate kinase 1. Q92551. IP6K1 kinase, ADP-Glo luminescence, 2 h; stronger effect = lower value. activity change, % (series mostly up to about 58 µM). hit rate 0.81% among 140,000; in the data active = activity change below about -25%; note: % is set by controls: 0 for no effect and ±100 for the full control effect
Target sequence (Q92551 whole entry, looked up): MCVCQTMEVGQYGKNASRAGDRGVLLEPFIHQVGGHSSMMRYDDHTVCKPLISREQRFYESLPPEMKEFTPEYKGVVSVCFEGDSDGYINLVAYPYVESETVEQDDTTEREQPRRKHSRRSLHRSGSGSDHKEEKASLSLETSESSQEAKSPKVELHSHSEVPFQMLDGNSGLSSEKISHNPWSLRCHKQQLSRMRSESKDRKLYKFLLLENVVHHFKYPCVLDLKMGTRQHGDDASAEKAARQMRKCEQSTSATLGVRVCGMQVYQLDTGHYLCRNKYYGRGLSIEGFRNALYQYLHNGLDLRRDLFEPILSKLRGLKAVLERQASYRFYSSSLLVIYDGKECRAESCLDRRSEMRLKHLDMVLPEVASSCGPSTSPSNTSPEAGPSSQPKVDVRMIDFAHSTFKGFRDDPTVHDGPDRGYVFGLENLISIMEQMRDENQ
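ADP-Glo luminescence measures ADP made by human IP6K1 during a 2 h RT reaction with ATP/IP6 (mix at 1.3 mM/130 uM); top library doses 57.5 and 19.1 uM final.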
KDM5B inh: blocks human KDM5B histone demethylase activity. AID 1347165. hit rate 2.6% among 220,000. KDM5B demethylase, FDH-coupled NADH fluorescence (FDH is formaldehyde dehydrogenase). Q9UGL1. Potency, µM (titrated, usually from 57.7 µM), hits mostly inhibitors; note: potency is the fitted concentration of half-maximal effect; 0% is about no effect; nearly all actives have a fitted effect of over 70% in size
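Measured: NADH fluorescence change, 30 min, RT. System: KDM5BΔAP 200 nM final, H3K4me3 peptide, α-KG, Fe(II), ascorbate, NAD⁺ plus FDH, pH 7.5 HEPES. Compounds: titrated, 10 min pre-incubation with enzyme.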
SNCA expr inhib: inhibitors of alpha-synuclein (SNCA) gene expression; hit rate 0.17% among 140,000; HEK-293 SNCA-luciferase knock-in, luminescence, 24 h; Potency, µM (top dose mostly 57.2 µM), for inactives: at the highest dose activity change, negative = inhibition, hits mostly inhibitors; AID 1671194;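 note: potency is the fitted concentration of half-maximal effect; plate controls were DMSO cells for no effect and cell-free wells for full effect; nearly all actives have a fitted effect of over 45% in size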
Numbers without * were called inactive; i = inactive; ? = inconclusive; . = no result given; + = active, no number; [ ] = remark or other dose. Unless noted, calls come from the whole dose curve; as a rule, active = well fitted curve in the direction sought with a large enough effect; inconclusive = small, poorly fitted or top-dose-only effect, or another doubt; inactive = no such curve, though single readings can be large; an effect the other way counts as inactive or inconclusive.

SMILES	SNCA viab count	IP6K1 inh	KDM5B inh	SNCA expr inhib
c1ccc(CCN2CCNc3cc(NCc4cccnc4)ncc3C2)cc1	-17%[87.6 µM]	-20	35µM*	-25%[87.6 µM]
CN1CCN(c2ccc(-c3noc([C@@H]4CCCN4CCCc4ccccc4)n3)cn2)CC1	8%[87.6 µM]	11	32µM*	9%[87.6 µM]
COCc1ccc(C(=O)N[C@@H]2COCC[C@@H]2OCc2c(C)noc2C)o1	-2%	-10	i	5%
O=C(Cc1ccc2c(c1)OCO2)N1CCNc2cnc(Nc3cccc(C(F)(F)F)c3)nc2C1	-5%	-9	14µM*	?
COc1cccc(C(O)c2nc(C(=O)N3CCN(c4ccccn4)CC3)c(C)o2)c1 (centres undefined)	1%[87.6 µM]	-11	25µM*	10%[87.6 µM]
O=C(NCCCc1ccccc1)C1(CCO)CCN(c2ncccn2)C1 (centres undefined)	3%	18	25µM*	-9%
CCCCc1ncc(-c2c(-c3ccccc3)ncn2CCC2CCCN2C)[nH]1 (centres undefined)	?	2	10µM*	-30%
CCOc1ccccc1C(=O)NCc1nnc2c(-c3nc(C(C)C)no3)cccn12	10%	5	?	6%
CCN(CC)c1cc(CCC(=O)NCCN2CCCCCC2)ccn1	-20%	13	28µM*	-15%
CC(=O)N[C@@H]1CN(S(=O)(=O)c2sccc2C)C[C@H]1c1ccc(C)o1	-3%	18	i	-1%
CC1(COc2ccccc2)COc2ccc(C(=O)NCc3cccs3)cc2N1 (centres undefined)	-1%[87.6 µM]	13	32µM*	9%[87.6 µM]
Cc1cccc(-c2nc3ccc(C(=O)NCCc4ccccc4)cc3o2)n1	7%[87.6 µM]	8	.	93%[87.6 µM]
COc1ccc(-c2nccn3cc(C(=O)Nc4ccc(OC)c(OC)c4)nc23)cc1	-19%	0	i	13%
Cn1nc(-c2nncn2CC2CC2)c2c1CCN(C(=O)C1CC1)C2	3%	-3	i	1%
Cc1cccc(OCC2(CNC(=O)c3cc(C)on3)C[C@@H](O)[C@@H](O)C2)n1 (some centres undefined)	0%[87.6 µM]	-3	?	30%[87.6 µM]
Cc1cccc(CC(=O)N2CCC[C@H](n3c(=O)n(Cc4ccccc4)c4cccnc43)C2)c1	9%	9	i	-6%
CCN(CC)c1ccc(C(=O)NCc2nnc3ccc(-c4ccc(OC)cc4)nn23)cc1	-10%	4	i	1%
CCN(CC)c1cc(CCC(=O)N2CCN(c3cccc(OC)c3)CC2)ccn1	-12%	-5	?	?
Cc1c(-c2ccccc2)oc2c(C(=O)NCCCO)cccc2c1=O	.	.	i	.
O=C(NCCC1CCN(C(=O)Nc2cccc(F)c2)CC1)c1ccccc1	11%	0	i	66%
Cc1cc(C)c(NC(=O)CN(C)C(=O)C2CCN(C(=O)c3ccc(Cl)cc3)CC2)c(C)c1	.	.	i	.
CCC1=C(C(=O)OC)C(c2ccccc2C)N2C(CC(=O)NCC3CC3)=CSC2=N1 (centres undefined)	-12%	23	32µM*	-28%
Cc1nn(-c2ccccc2)c2c1C(C)N(C1CCN(C(=O)C3CCCC3)C1)C2=O (centres undefined)	.	-1	.	.
N#Cc1cccnc1N1CCN(Cc2ccc(F)c(F)c2)C(CCO)C1 (centres undefined)	-7%	30	13µM*	-23%
Cc1nc2c(OCC(=O)c3ccccc3)cccn2c(=O)c1-c1cc(C)n(-c2ccccc2)n1	3%	-18	?	21%
SMILES	SNCA viab count	IP6K1 inh	KDM5B inh	SNCA expr inhib
C=CCN(C)C(=O)[C@@H](C)C1CC[C@@]2(C)Cc3sc(NCCCC)nc3[C@@H](C)[C@@H]2[C@H]1O (some centres undefined)	-17%[87.6 µM]	9	35µM*	-1%[87.6 µM]
COCCn1cc2c3c(cccc31)CN(C(=O)COc1cccc(C)c1)CC2	7%	9	32µM*	-28%
COc1ncccc1-c1ccc2ncn(Cc3ccccn3)c(=O)c2n1	3%[87.6 µM]	19	35µM*	5%[87.6 µM]
Cc1noc(C)c1-c1cc2c(cc(-c3ccccc3)n2C)c(-c2cccnc2)n1	-19%[87.6 µM]	-14	i	-10%[87.6 µM]
O=C(NCc1ccccc1CN1CCOCC1)c1cnn(-c2ccccc2)c1	.	.	i	.
CC(C)S(=O)(=O)N1CCC(Nc2cccnc2)C1 (centres undefined)	-7%	10	8.9µM*	-1%
COc1cccc(CN2C(=O)CCCCC2C(=O)N2CCN(c3ccccn3)CC2)c1 (centres undefined)	-20%	-10	.	-13%
COc1ccc(-c2nnc3ccc(NCC(C)C)nn23)nc1	-11%[87.6 µM]	-16	35µM*	-3%[87.6 µM]
N#CC1CCN(C(=O)c2nc(-c3cccc(C(F)(F)F)c3)c3cnccn23)CC1	1%	1	25µM*	-4%
O=C(NC1CCCN(c2ccc3nnc(-c4ccccc4)n3n2)C1)c1ccccc1 (centres undefined)	.	1	.	.
Cc1ccccc1-n1nc(-c2c(C)nc3c(OCC(=O)OC(C)(C)C)cccn3c2=O)cc1C	0%	20	20µM*	-7%
O=C(NCCCc1ccccc1)C1CCCN(Cc2cccc(-c3ccc(F)cc3F)c2)C1 (centres undefined)	0%	-1	.	-18%
O=C(NCc1cccc(F)c1)c1nc2c(o1)CCN(Cc1cccc(Cl)c1)CC2	-21%[87.6 µM]	7	35µM*	-18%[87.6 µM]
Cn1cc(-c2cc(=O)c3ccnc(-c4cccc5[nH]ccc45)c3o2)cn1	-3%[87.6 µM]	-17	i	59%[87.6 µM]
Cn1cc([C@@H](NC(=O)c2cc(=O)n(-c3ccccc3)[nH]2)C2CC(O)C2)cn1 (some centres undefined)	3%	8	i	-14%
Cn1c(CN2CCOC[C@H]2c2ncc(-c3ccc(Cl)cc3)[nH]2)nc2ccccc21	-12%[87.6 µM]	-9	i	-2%[87.6 µM]
CC(=O)NCCc1ccc(CC2CCN(S(=O)(=O)N(C)C)CC2)cc1	1%	34	.	4%
C=C[C@@]1(C)C=C2C(=O)C(O)=C3[C@](C)(C(=O)O)CC[C@@H]4C[C@]34[C@]2(O)C(=O)C1	18µM*	30	.	.
N#Cc1cccc(-c2n[nH]c3c2CC(=O)N(Cc2ccccn2)C3)c1	-5%[87.6 µM]	-25	35µM*	-1%[87.6 µM]
CN(C)C[C@@H]1CN(c2ccccn2)C[C@H]1NC(=O)c1cccn1C	5%	-4	22µM*	16%
Cc1cccc(NC(=O)N2CCc3c(c4ccccc4n3C)C2)c1C	-4%	-7	22µM*	-6%
Cc1nn2c(c1-c1cccnc1N1CCOCC1)N(CCCc1ccccc1)CCC2	-23%[87.6 µM]	-4	i	?
COc1cccc(-c2c(C(=O)NCc3ccc(F)c(F)c3)nc3sccn23)c1	-6%	-14	.	-12%
CCn1cc(C(=O)N2CCC3(CC2)CN(C2CCC2)CC3CO)cn1 (centres undefined)	-3%	4	10µM*	8%
O=C(c1cc(Cl)ccc1Cl)N1CCN(c2cc(-c3cccs3)[nH]n2)CC1	-18%	1	i	12%
O=C(O)CCC(=O)N1Cc2ccccc2CC2(CCCCN2CCc2ccccc2)C1 (centres undefined)	5%	-12	+	-22%
O=C(O)c1cccc(CSc2ccc(Cl)cc2Cl)c1	.	.	i	.
CC(=O)Nc1ccccc1-c1nccc2c(=O)cc(N(C)C3CCOCC3)oc12	8%[87.6 µM]	-9	35µM*	4%[87.6 µM]
Cc1ccc2c(C(=O)NCc3ccccc3Cl)cc(NC(=O)C(C)C)cc2n1	8%	11	14µM*	1%
